Source: PubChem
A selection: hits, their analogues and other compounds. The true share with any hit is near 22%.
LmPK inh = inhibitors of Leishmania mexicana pyruvate kinase. Q27686. purified LmPK, Kinase-Glo ATP luminescence, 1 h. Potency, µM (highest dose often 57.5 µM), for the others: at the highest dose activity change, negative = inhibition, hits mostly inhibitors. 290,000 tested, 0.37% active; note: potency is the fitted concentration of half-maximal effect; % is set by controls: 0 for no effect and ±100 for the full control effect
Target sequence (Q27686 whole entry, looked up): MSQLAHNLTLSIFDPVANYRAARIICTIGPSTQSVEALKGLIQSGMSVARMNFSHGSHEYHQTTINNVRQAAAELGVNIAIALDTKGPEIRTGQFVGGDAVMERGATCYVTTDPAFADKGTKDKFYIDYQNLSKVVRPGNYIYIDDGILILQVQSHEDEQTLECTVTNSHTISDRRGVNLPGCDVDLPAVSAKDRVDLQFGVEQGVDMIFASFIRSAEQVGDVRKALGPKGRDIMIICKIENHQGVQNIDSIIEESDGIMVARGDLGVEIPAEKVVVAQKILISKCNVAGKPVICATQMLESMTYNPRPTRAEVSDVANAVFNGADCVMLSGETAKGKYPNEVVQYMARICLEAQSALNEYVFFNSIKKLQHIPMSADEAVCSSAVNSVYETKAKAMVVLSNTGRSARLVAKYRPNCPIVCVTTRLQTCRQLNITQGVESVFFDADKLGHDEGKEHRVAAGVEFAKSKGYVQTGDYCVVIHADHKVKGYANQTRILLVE
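Pyruvate kinase activity monitored as ATP production (luciferase luminescence). Conditions: 0.1 nM enzyme, 0.5 mM PEP, 0.1 mM ADP, 1 h, RT; normalized against uninhibited and no-enzyme wells.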
Cycloheximide cs = counter-screen for Shiga toxin inhibitors: cycloheximide protein synthesis inhibition. cell reporter, cycloheximide protein synthesis inhibition counterscreen. AID 2314. 300,000 tested, 12% active. max response, %; in the data active = max response mostly above about 13%, no sharp cut-off; inactive = mostly below about 14%; note: read at 38.3 µM for the half of the compounds with a filed dose; 0% is about no effect
Pf growth 96h = inhibits malaria parasite growth, 96 h. Potency, µM (titrated, usually from 28.7 µM), for inactives: at the top dose activity change, negative = inhibition, hits mostly inhibitors. P. falciparum luciferase reporter growth, 96 h. 320,000 tested, 6.9% active; note: potency is the fitted concentration of half-maximal effect; % is set by controls: 0 for no effect and ±100 for the full control effect
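Erythrocytes infected with luciferase-expressing P. falciparum were dispensed at 2% hematocrit and 0.05% parasitemia (final), then incubated with compounds 96 hours at 37 C in 5% CO2. Luminescence after detection reagent addition reported growth.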
Shiga inhibitor = inhibitors of Shiga toxin in Vero cells; 290,000 tested, 9.2% active; inhibition, % at 38.7 µM; Vero cells, Shiga toxin protein synthesis inhibition reporter; in the data active = inhibition mostly above about 28%, no sharp cut-off; inactive = mostly below about 43%; note: 0% is about no effect
Pf growth 48h = P. falciparum growth inhibition at 48 hours (one generation). P. falciparum luciferase growth in erythrocytes, 48 h. Potency, µM (highest dose often 28.7 µM), for inactives: at the highest dose activity change, negative = inhibition, hits mostly inhibitors. 310,000 tested, 5.9% active; note: potency is the fitted concentration of half-maximal effect; % is set by controls: 0 for no effect and ±100 for the full control effect
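Luciferase-expressing parasites in RBCs, 2% Hct / 0.1% parasitemia final; RPMI 1640 + 0.5% Albumax; 37 C, 5% CO2, one generation; luminescence read-out, lower signal = inhibition.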
* = called active by the depositor; i = inactive; ? = inconclusive; · = no result shown; ! = not active in a repeat; [ ] = remark or other dose. Unless noted, calls come from the whole dose curve; as a rule, active = well fitted inhibition curve with a large enough effect; inconclusive = small, poorly fitted or top-dose-only effect, or another doubt; inactive = no such curve, though single readings can be large or run the other way.

SMILES	LmPK inh	Cycloheximide cs	Pf growth 96h	Shiga inhibitor	Pf growth 48h
O=C(O)c1cccc(NC(=S)N/N=C/c2ccccc2OCc2ccc(Br)cc2)c1	1%	16*	?	69	11%
COc1ccc(NC(=O)CCCCCN2C(=O)[C@@H]3Cc4ccccc4CN3C2=O)cc1Cl	4%	-1	12µM*	-2	-16%
Cc1ccc(-c2csc3ncnc(Sc4nnc(CN5CCCCCC5=O)o4)c23)cc1	-2%	-3	15µM*	-32	12µM*
O=C(O)c1cccc(Nc2nc(-c3ccc([N+](=O)[O-])cc3)nc3ccccc23)c1	2%	-3	1%	5	-35%
CC1(c2ccc(Cl)cc2)NC(=O)N(CN2CCOCC2)C1=O (configuration not stated)	1%	-5	40%	10	1%
C/C(=N\NC(=S)Nc1cccc(C)c1)c1ccco1	-2%	-1	16%	-11	?
Cn1ncc2c(NCc3ccccc3)ncnc21	10%	13*!	-1%	8	18%
O=C1C(Cc2cccc([N+](=O)[O-])c2)SC(=Nc2ccccc2)N1c1ccccc1 (configuration not stated)	-4%	-1	7.4µM*	-12	8.3µM*
CCCCCOCC1CC(C/C(C)=N/Nc2nc(-c3ccccc3)cs2)C(=O)O1 (configuration not stated)	-6%	27*	59%	69*	?
COC(=O)c1cc(=O)n(-c2ccc(C(F)(F)F)cc2)[nH]1	-1%	6	-5%	3	-23%
COCCn1c(-c2ccc(OC)cc2)cnc1SCC(=O)Nc1cccc2ccccc12	6%	10	1.7µM*	-6	?
Cc1onc(-c2ccccc2)c1C(=O)Nc1ccc2c(c1)OCO2	3%	15	?	14	?
CC(=O)N1c2ccc(Cl)cc2C2OCCC2C1c1ccco1 (configuration not stated)	-3%	0	?	10	?
O=C(CNCCc1ccc(F)cc1)Nc1cc(F)ccc1F	-6%	3	9%	-1	·
CCC(C)Sc1ccc(-c2nc3ccc(C)cn3c2NC2CCCCC2)cc1 (configuration not stated)	·	·	?	·	12µM*
C#CCN(Cc1ccco1)C(=O)c1cc(COc2ccc(F)cc2Cl)on1	1%	15	11%	47*	?
O=C(NCc1ccco1)c1cc(-c2cccnc2)nc2ccccc12	1%	6	0%	-5	-1%
OC[C@@H](O)[C@@H](O)[C@H](O)[C@H](O)CO	·	·	83%	·	21%
CC(C)c1cc(C(=O)Nc2cccc(Cl)c2)no1	?	30*	?	82*	-12%
O=C(N/N=C/c1ccc(OCC(=O)N2CCCCC2)cc1)c1ccccc1O	-3%	12	29%	22	1%
Cc1ccc(C(=O)NC(NC(=O)c2ccc(C)cc2)C(Cl)Cl)cc1	-4%	-1	?	-1	?
Cc1ccc(N(C(=O)CNC(=O)c2ccco2)C(C(=O)NC2CCCCC2)c2ccncc2)cc1F (configuration not stated)	5%	-4	?	-14	-9%
Cc1cc(Oc2cc(N)cc([N+](=O)[O-])c2)ccc1Cl	1%	-2	8.3µM*	-10	14%
CCC[C@H]1C[C@H](C(=O)N[C@@H]([C@H]2O[C@@H](SC)[C@@H](O)[C@@H](O)[C@@H]2O)[C@H](C)Cl)N(C)C1	·	·	0.034µM*	·	0.19µM*
CC(=O)OCCCN1c2ccccc2Nc2nnc(-c3ccccc3)cc21	-2%	36*	361%	68*	-2%
SMILES	LmPK inh	Cycloheximide cs	Pf growth 96h	Shiga inhibitor	Pf growth 48h
CCOc1ccc(/C=N/n2c(SC)nnc2-c2ccccc2)cc1OCC	3%	-3	-37%	-6	11%
Nc1nc2ccccc2n1CCOc1ccc(Cl)cc1	7%	-4	?	·	?
Cc1cccc(NC(=O)c2cc(-c3cccnc3)nc3c(C)cccc23)n1	-6%	-2	4.7µM*	-8	11%
CN(C)N1C(N)=C(C#N)C(c2cccc3ccccc23)C2=C1CC(c1ccccc1)CC2=O (configuration not stated)	3%	6	?	-7	9.3µM*
CCC(Cc1c(I)cc(I)c(O)c1I)C(=O)O (configuration not stated)	·	·	4%	·	-16%
COCC(C)NC(=O)CCSc1nc(-c2ccc(OC)cc2)cc(C(F)(F)F)n1 (configuration not stated)	2%	4	9.3µM*	-5	5.2µM*
CC(Oc1ccc(Br)cc1)C(=O)Nc1ccc(N2CCOCC2)cc1N1CCOCC1 (configuration not stated)	·	·	10µM*	·	12µM*
C=CCOc1ccc(CNc2ccc(NC(=O)CC(C)C)cc2)cc1OC	0%	-2	?	-2	-17%
CCN(C(=O)CSc1nnc(Nc2cccc(C)c2C)s1)C1CCS(=O)(=O)C1 (configuration not stated)	0%	-4	-102%	-7	8.3µM*
CCO[C@@H]1OC(C(=O)N2CCN(Cc3ccc4c(c3)OCO4)CC2)=C[C@H](c2coc3ccccc3c2=O)[C@H]1CCCO	5%	-2	?	1	?
CC(=O)N1c2ccc(S(=O)(=O)NCC3CCC(C(=O)N4CC(C)CC(C)C4)CC3)cc2CC1C (configuration not stated)	-2%	13	?	-3	?
O=C(NCC1CCCO1)c1ccc2c(c1)N(Cc1ccccc1)C(=O)CS2 (configuration not stated)	-3%	10	10%	-1	15%
CCN(Cc1ccccc1)S(=O)(=O)c1ccc(C(=O)Nc2nnc(C)o2)cc1	1%	-1	?	-2	9.3µM*
Cc1ccc(-c2nc3ccccc3o2)cc1NC(=O)Cc1cccs1	2%	14	1%	25	-1%
C[C@@H](CO)NC(=O)c1ccc2c3n(nc2c1)-c1ccccc1CO3	14µM*	17*	302%	8	139%
CCOC(=O)N1CCC(NC(=O)CN(c2ccc(C(C)C)cc2)S(=O)(=O)c2c(C)nn(C)c2C)CC1	3%	-2	?	-6	?
COc1ccc(CCNC(=O)CN(Cc2ccc(Cl)cc2)S(C)(=O)=O)cc1OC	2%	-4	15µM*	-7	0%
COc1ccc2cc(CN(Cc3cccs3)Cc3nnnn3Cc3ccccc3)c(=O)[nH]c2c1	0%	-1	?	-4	9.3µM*
Cn1cc([N+](=O)[O-])c(C(=O)Nc2cc(Oc3cccnc3)cc([N+](=O)[O-])c2)n1	2%	-7	18%	-34	1%
O=C(CCCc1cccs1)Nc1ccc2c(c1)OCO2	7%	31*	385%	89*	364%
Cc1ccc2oc(/N=C(\N)NC(=O)C3CC3)nc2c1	0%	55*	i	65*	121%
CC(=O)N1CCN=C1SCc1cccc(C)c1	-10%	-8	-10%	-11	21%
Cc1ccc(Sc2ccc(NC(=O)CCN3C(=O)NC4(CCCC4)C3=O)cc2)c(C)c1	·	·	-19%	·	?
O=C(NCCCn1ccnc1)c1cccc(Cl)c1	3%	-4	-7%	-4	-8%[0.00184 µM]
CN=C1N[C@H](c2ccccc2)N(c2ccccc2)S1	·	27*	·	28	·
